Measurements from PubChem BioAssay (EPA / NIEHS).
“And” between values parts separate entries of the source, which are not always exact repeats. Identical values can stand only once. The source holds several records for some structures; these can differ, active in one and inactive in another. The source made the active and inactive calls. The calls were made as follows: active = hit-call score of the fitted dose curve at least 0.9, where 1 is the maximum; inactive = score below 0.9.

What was measured:
[1] = IUF_NPC2c_oligodendrocyte_migration_120hr: Leibniz Research Institute for Environmental Medicine (IUF) 120-hour Neural Progenitor Cell Migration Assay for Oligodendrocyte Migration (NPC2c) (AID 2284297);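 also: O4-positive oligodendrocyte migration distance divided by radial glia migration distance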
Method in brief: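 hNPC spheres (GW 16-19 cortex), PDL/laminin, DMEM/F12 3:1 + 1% N2, 37C. Dosing day 0–5, half feed day 3, DMSO ≤0.1%. Fixed 120 h; O4 ICC + Hoechst, HCI. Readout: mean oligodendrocyte distance from sphere edge / radial glia distance.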

[2] = IUF_NPC2a_radial_glia_migration_120hr: Leibniz Research Institute for Environmental Medicine (IUF) 120-hour Neural Progenitor Cell Migration Assay for Radial Glia Migration (NPC2a) (AID 2284298)
Method in brief: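 Hoechst-stained nuclei imaged at 120 h; algorithm maps sphere core by densest nuclei, sets migration edge at density threshold, gives radial glia migration distance (um) per well vs DMSO. hNPC spheres (0.3 mm), PDL/laminin, DMEM/F12 3:1 + 1% N2.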

[3] = IUF_NPC2a_radial_glia_migration_72hr: Leibniz Research Institute for Environmental Medicine (IUF) 72-hour Neural Progenitor Cell Migration Assay for Radial Glia Migration (NPC2a) (AID 2284299)
Method in brief: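 Migration out of plated human neural progenitor spheres is scored at 72 h as the distance in um from the sphere core edge to the edge of the migration area. Values are the mean of four manual measurements per well, normalised to DMSO.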

KRT18 (gene 3875) = assay: BSK_BE3C_Keratin818: BioMAP Diversity Plus: BE3C Assay for Keratin 818 Biomarker Activity (AID 2284282); conditions: primary human bronchial epithelial cells
Method in brief: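 BE3C: human bronchial epithelial primary cells, 24 h exposure, Keratin 8/18 ELISA; DMSO = negative control/baseline; cytotoxicity by parallel SRB stain (0.1% SRB after 10% TCA fixation, 560 nm).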

[4] = read-out: Matrix Metallopeptidase 9 (MMP9), MMP9 (gene 4318); assay: BSK_BE3C_MMP9: BioMAP Diversity Plus: BE3C Assay for Matrix Metallopeptidase 9 (MMP9) Biomarker Activity (AID 2284283); conditions: primary human bronchial epithelial cells
Method in brief: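 ELISA read-out of MMP-9 after 24 h compound exposure of human lung bronchial epithelial primary cells (BE3C). Fit in gain direction vs DMSO negative control; total protein by SRB in parallel cultures flagged overt cytotoxicity.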

[5] = read-out: Plasminogen activator inhibitor-1 (PAI1), SERPINE1 (gene 5054); assay: BSK_CASM3C_PAI1: BioMAP Diversity Plus: CASM3C Assay for Plasminogen activator inhibitor-1 (PAI1) Biomarker Activity (AID 2284284); conditions: primary human coronary artery smooth muscle cells;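 also: PAI-1 protein level measured by ELISA 24 h after dosing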
[6] = read-out: Monocyte Chemoattractant Protein-1 (MCP1), CCL2 (gene 6347); assay: BSK_hDFCGF_MCP1: BioMAP Diversity Plus: hDFCGF Assay for Monocyte Chemoattractant Protein-1 (MCP1) Biomarker Activity (AID 2284285); conditions: primary human foreskin fibroblasts
Method in brief: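 Human foreskin fibroblasts (hDFCGF system) were exposed to compound and secreted MCP-1 was measured by ELISA after 24 hours. Activity was fitted relative to DMSO. Cytotoxicity was checked by SRB total-protein staining in parallel cultures.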

[7] = read-out: Intercellular Adhesion Molecule 1 (ICAM1), ICAM1 (gene 3383); assay: BSK_hDFCGF_ICAM1: BioMAP Diversity Plus: hDFCGF Assay for Intercellular Adhesion Molecule 1 (ICAM1) Biomarker Activity (AID 2284287); conditions: primary human foreskin fibroblasts
Method in brief: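 Primary human foreskin fibroblasts (hDFCGF system) dosed with chemical; ICAM-1 quantified by ELISA at 24 h relative to DMSO. Parallel SRB total-protein staining to assess overt cytotoxicity.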

[8] = read-out: TIMP metallopeptidase inhibitor 2 (TIMP2), TIMP2 (gene 7077); assay: BSK_hDFCGF_TIMP2: BioMAP Diversity Plus: hDFCGF Assay for TIMP metallopeptidase inhibitor 2 (TIMP2) Biomarker Activity (AID 2284289); conditions: primary human foreskin fibroblasts
Method in brief: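 Primary human foreskin fibroblasts in the hDFCGF system, dosed for 24 h; TIMP-2 level measured by ELISA, fitted in the positive direction against DMSO; cytotoxicity checked in parallel by sulforhodamine B total protein staining.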

[9] = read-out: Thrombomodulin, THBD (gene 7056); assay: BSK_LPS_Thrombomodulin: BioMAP Diversity Plus: LPS Assay for Thrombomodulin Biomarker Activity (AID 2284296); conditions: primary human HUVEC with PBMC
Description: BSK_LPS is a cell-based, multiplexed-readout assay that uses umbilical vein endothelium and peripheral blood mononuclear cells, a human vascular primary cell co-culture, with measurements taken at 24 hours after chemical dosing in a 96-well plate.BSK_LPS_Thrombomodulin is an assay component measured in the BSK_LPS assay. It measures Thrombomodulin antibody related to regulation of gene expression using ELISA technology.Data from the assay component BSK_LPS_Thrombodulin was analyzed at the endpoint, BSK_LPS_Thrombomodulin, in the positive analysis fitting direction relative to DMSO as the negative control and baseline of activity. Using a type of binding reporter, gain or loss-of-signal activity can be used to understand protein changes. To generalize the intended target to other relatable targets, this assay endpoint is annotated to the 'gpcr' intended target family, where the subfamily is 'rhodopsin-like receptor'.
The levels of cell surface (or secreted, indicated by the prefix "s") biomarker endpoints were measured by ELISA. Overt cytotoxicity to cells in confluent adherent cultures (all systems other than the BT system) was assessed by measuring total protein levels using sulforhodamine B (SRB) staining in parallel cultures at the time of biomarker measurements, indicated as SRB endpoints. For proliferation assays for adherent cell types, individual cell types are cultured at sub-confluence and relative cell numbers quantified by SRB staining at time points optimized for each system (48 h: 3C and CASM3C systems; 72 h: BT and HDF3CGF systems; 96 h: SAg system). SRB was performed by staining cells with 0.1% SRB after fixation with 10% TCA and reading wells at 560 nm.Viability and proliferation of PBMC (T cells) was quantified by Alamar Blue reduction for the SAg and BT systems. For PBMC viability (referred to as PBMC Cytotoxicity within the assay endpoint names), cells were plated (75,000/well in a 96-well plate) and then chemical samples added for 1 h before addition of activators, SEB and TSST-1 (20 ng/mL final concentration each). Cells were incubated for 90 h. Then, Alamar Blue (20 uL/well) (Invitrogen, Cat DAL1100) was added for 6 h, and the plates were read with a fluorescence microplate reader at 546/580 nm (excitation/emission). For PBMC proliferation, cells were plated and activated as above but incubated for only 16 h prior to addition of Alamar Blue. Plates were read after 6 h.

Measured: AC50

Oc1c(Cl)cc(Cl)c(Cl)c1Cc1c(O)c(Cl)cc(Cl)c1Cl
active: [1] 0.124 µM | [2] 0.272 µM | [3] 0.38 µM

CC(CN=Cc1ccccc1O)N=Cc1ccccc1O (stereo not drawn)
not listed: [1] | [2] | [3]
inactive: all other assays above

CCCCCCC(CO)CCCC (stereo not drawn)
active: [6] 30.9 µM and 35 µM | [7] 35.6 µM and 34.7 µM | [8] 30.6 µM and 37.3 µM
inactive: KRT18 (gene 3875) | [4] | [5] | [9]

COCCc1ccc(OCC(O)CNC(C)C)cc1 (stereo not drawn)
inactive: [1] | [2] | [3]

O=C(Nc1ccc2c(O)c(N=Nc3ccc(N=Nc4ccc(S(=O)(=O)O)cc4)cc3)c(S(=O)(=O)O)cc2c1)c1ccccc1
not listed: [1] | [2] | [3]
inactive: all other assays above

CC1(C)CCC[C@]2(C)[C@H]3CCO[C@]3(C)CC[C@@H]12
inactive: KRT18 (gene 3875) | [4] | [5] | [9]
active: KRT18 (gene 3875) 30.8 µM | [4] 31.6 µM | [6] 30.6 µM and 30.5 µM | [7] 37.5 µM and 37.8 µM | [8] 36.4 µM and 37.9 µM

CCOC(=O)C(C#N)=C(c1ccccc1)c1ccccc1
not listed: [1] | [2] | [3]
inactive: all other assays above

O=CN1CCOCC1
not listed: [1] | [2] | [3]
inactive: all other assays above

C=CC(C)(O)CCC=C(C)C (stereo not drawn)
not listed: [1] | [2] | [3]
inactive: all other assays above

COCCOCCOCCO
inactive: [1] | [2] | [3]

CN(C)CCOC(C)(c1ccccc1)c1ccccn1 (stereo not drawn)
inactive: [1] | [2] | [3]
